# Luciferase inh – blocks Photinus pyralis firefly luciferase activity. P08659. purified firefly luciferase, luminescence, 8 min. Potency, µM (titrated, usually from 57.1 µM), inactives show top-dose activity change, negative = inhibition, actives largely listed as inhibitors. 72,000 compounds, 2.2% hits. AID 411; also: % is scaled to controls: 0 for no effect and ±100 for the full control effect; nearly all actives have a fitted effect of over 40% in size
# Target sequence (P08659 whole entry, looked up): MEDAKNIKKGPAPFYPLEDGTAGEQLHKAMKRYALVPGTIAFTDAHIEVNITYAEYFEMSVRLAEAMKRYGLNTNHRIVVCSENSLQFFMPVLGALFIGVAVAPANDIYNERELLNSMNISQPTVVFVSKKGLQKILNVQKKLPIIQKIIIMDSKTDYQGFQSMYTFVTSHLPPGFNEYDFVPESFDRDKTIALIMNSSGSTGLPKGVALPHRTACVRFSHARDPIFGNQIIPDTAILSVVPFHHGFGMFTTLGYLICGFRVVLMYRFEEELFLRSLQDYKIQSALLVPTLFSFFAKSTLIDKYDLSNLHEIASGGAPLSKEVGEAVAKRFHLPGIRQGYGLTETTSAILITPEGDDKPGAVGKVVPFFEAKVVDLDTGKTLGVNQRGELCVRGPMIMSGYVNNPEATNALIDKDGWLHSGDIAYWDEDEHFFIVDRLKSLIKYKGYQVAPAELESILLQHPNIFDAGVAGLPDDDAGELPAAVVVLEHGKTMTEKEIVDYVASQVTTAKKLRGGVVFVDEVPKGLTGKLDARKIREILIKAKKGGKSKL
#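 Titration-based qHTS; buffer 50 mM imidazole pH 7.2, 50 mM KCl, 7 mM MgCl2, 10 uM ATP, 0.01% Tween 20, 0.05% BSA; luciferase/luciferin detector mix added after compound; 8 min, ambient; luminescence.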
# PK Bst – modulators of Bacillus stearothermophilus pyruvate kinase; Potency, µM; 51,000 compounds, 1.2% hits; purified pyruvate kinase, luminescence ATP production; ribose 5-phosphate activator present at AC10; in the data active = potency below about 11 µM; inconclusive = mostly about 12 µM to 25 µM;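 the screen sought inhibitors and activators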;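 also: scaled between full activation by ribose 5 phosphate and full inhibition by luteolin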
# Tau fil binding – binds recombinant human tau filaments. recombinant tau filaments, thioflavin S fluorescence, 15 h; filaments grown with octadecylsulfate alongside compound. Potency, µM (highest dose often 57.1 µM), for the others: at the highest dose activity change, negative = inhibition. 71,000 compounds, 2% hits;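 also: % is scaled to controls: 0 for no effect and ±100 for the full control effect; actives lower thioflavin S fluorescence by blocking filaments or displacing dye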
#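 Read-out: ThS fluorescence, 450 nm excitation/510 nm emission; lower signal marks blocked filament formation or displaced dye. Tau at 1 uM with 30 uM ODS, 10 uM ThS, 5 mM DTT, 100 mM NaCl, 10 mM HEPES pH 7.4; 15 h, 37 C.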
# 15-hLO inh – blocks human 15-lipoxygenase activity. P16050. purified 15hLO-1, xylenol orange hydroperoxide absorbance. Potency, µM (series often up to 57.1 µM), without a hit: top-dose activity change, negative = inhibition, usual class: inhibitors. 74,000 compounds, 1.4% hits; also: % is scaled to controls: 0 for no effect and ±100 for the full control effect; nearly all actives have a fitted effect of over 55% in size
#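 Compounds were preincubated 15 min at room temperature with 40 nM purified human enzyme (25 mM Hepes pH 7.5, 0.01% Triton X-100); 50 uM arachidonic acid reacted 6 min. Fe-xylenol orange detection, 30 min, absorbance ratio 573/405 nm.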
# TSHR ag – agonists of human thyroid stimulating hormone receptor; AID 926; HEK293-CNG-TSHR cells (CNG channel as cAMP sensor), membrane potential dye, cAMP; Potency, µM (highest dose often 57.1 µM), without a hit: at the highest dose activation, most hits filed as activators; P16473; 73,000 compounds, 0.48% hits; active = well fitted activation curve with a large enough effect in the main read-out, with a control signal flat, not every such curve was filed as active; inconclusive = small, poorly fitted or top-dose-only effect, or a change in a side signal; inactive = no such curve, though single readings can be large or run the other way; % of control where 0% means no effect;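 also: the control signal comes from parental cells without the receptor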
#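 cAMP rise detected as CNG-channel membrane depolarization by fluorescent dye (emission 590 nm), 30 min after compound, following 60 min dye loading containing 100 uM RO 20-1724 at room temperature. Cells: TSHR/CNG HEK 293, with parental CNG HEK 293 as control.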
# HEK293 cAMP ctrl – raises cAMP in parental HEK293 cells, TSHR agonist counter-screen. parental HEK293 CNG cAMP sensor, membrane potential fluorescence. Potency, µM (highest dose often 57.1 µM), inactives show at the top dose activation, hits mostly activators. 73,000 compounds, 2.5% hits; also: % of control where 0% means no effect; nearly all actives have a fitted effect of over 55% in size
#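 Parental HEK 293 cells stably expressing a cAMP-gated CNG channel were loaded with membrane potential dye containing 100 uM RO 20-1724 for 60 min. Compound added for 30 min; depolarization read as fluorescence intensity at 590 nm.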
# * marks the source's active call; other numbers are inactive results; i = inactive; ? = inconclusive; . = not tested or not shown; [ ] = another dose, or the depositor's remark. A selection: hits, their analogues and other compounds. The true share with any hit is near 7.8%. Unless noted, calls follow the shape of the dose curve; as a rule, active = well fitted curve in the direction sought with a large enough effect; inconclusive = small, poorly fitted or top-dose-only effect, or another doubt; inactive = no such curve, though single readings can be large; an effect the other way counts as inactive or inconclusive. Potency is read from the fitted curve at half-maximal effect.
SMILES,Luciferase inh,PK Bst,Tau fil binding,15-hLO inh,TSHR ag,HEK293 cAMP ctrl
Clc1cc(Cl)c(OCc2nc(-c3ccccn3)no2)cc1Cl,12.6µM*,>57,220.6%,-22.4%,?,?
N#CC1=C(N)SC(N)=C(C#N)C1CCC1CCCCC1,-0.3%,>57,95.2%,15.8µM*,4.0%,23.9%
CC(C)(C)n1ncc2c(=O)n(CC(=O)Nc3ccc(Cl)cc3)cnc21,-0.9%,>57,-1.9%,-4.9%,?,?
COc1cccc(CCc2ccccc2OCC[C@@H]2C[C@@H](O)CN2C)c1,.,.,.,20µM*,?,?
COc1cccc(Cn2c(=O)c(-c3ccc(F)cc3)nc3cnc(N4CCNCC4)nc32)c1,1.0%[11.4 µM],.,?,0.3%,-11.5%,12.7%
CCc1nc2sc3c(c2c(=O)n1N)CCC3,2.8%,>57,4.9%,-15.5%,-0.6%,13.7%
CC(C)CNC(=O)NC1C(NC(=O)NCC(C)C)N(C)C(=O)N1C (stereo not drawn),5.01µM*,10.2*,1.3%,1.6%,19.7%,3.0%
CCCc1ccc(OCC(=O)O)cc1,-4.7%,.,-0.2%,6.3%,9.1%,16.8%
Cc1cccc(-c2nc(C#N)c(N3CCCCCC3)o2)c1,-7.2%,>57,17.7%,-6.7%,25.1µM*,23.4%
COc1ccccc1-c1nc(NC2CC2)c2ccccc2n1,1.0%[2.29 µM],.,15.8µM*,-17.2%,?,?
O=C1OC2(c3ccc(O)cc3Oc3cc(O)ccc32)c2c1c(-c1ccccc1)c(-c1ccccc1)c(-c1ccccc1)c2-c1ccccc1,-4.2%[11.4 µM],.,i[11.4 µM],1µM*,9.4%[11.4 µM],16.6%[11.4 µM]
Cc1cnc(CNc2cc(-c3ccc4c(c3)OCO4)ncn2)cn1,-0.8%[2.29 µM],.,-7.0%,-13.4%,15.6%,3.0%
COc1ccc2c(c1OC)C(=O)N(c1cccc(C)c1)C2,7.94µM*,?,3.8%,-0.6%,.,20.2%
COc1ccc2[nH]cc(CCNc3ccnc(-c4cccc(C#N)c4)n3)c2c1,0.0%[2.29 µM],.,-22.5%,7.7%,?,-30.6%
O=C1CN(CC(=O)N2CCCCC2)c2ccccc2O1,-7.7%,>57,31.6µM*,?,-1.0%,9.5%
O=C1[C@H]2[C@H]3[C@H](O)[C@H](O)C/C(=N/OCc4ccccc4)[C@H]3CC[C@@H]2C(=O)N1C1CCCCC1,-0.7%[11.4 µM],.,.,-0.8%[11.4 µM],-16.2%[11.4 µM],-2.3%[11.4 µM]
COc1ccc(S(=O)(=O)N(CC(=O)Nc2ccc3c(c2)OCO3)c2ccccc2OC)cc1,0.4%,.,2.8%,-27.7%,6.31µM*,26.6%
CC(C)(C)NC(=O)c1ccccc1-c1nc(-c2ccccc2Cl)no1,20µM*,.,4.8%,5.6%,?,15.8µM*
N[C@@H](Cc1c[nH]c2ccc(O)cc12)C(=O)O,-3.7%,.,-10.5%,?,?,?
COc1ccccc1OCc1nc(C#N)c(N2CCC(C(N)=O)CC2)o1,1.1%,>57,-4.2%,1.8%,-9.4%,15.9%
CCNc1ncc2nc(-c3cccs3)c(=O)n(Cc3cccs3)c2n1,1.6%[11.4 µM],.,i,-10.9%,3.1%,-2.9%
Cc1csc(NC(=O)c2ccccc2O)n1,25.1µM*,.,-3.2%,-21.6%,-16.5%,13.0%
Clc1ccccc1CSc1nnc(-c2cccnc2)n1Cc1ccco1,3.6%,>57,6.6%,-0.3%,.,10.4%
CCN1C(C)=C(C(=O)OC)C(c2ccccc2)N2C(=O)[C@](O)(C(=O)OC)C(c3ccccc3)C(C(C)=O)=C12 (stereo partly drawn),.,.,.,1.5%[11.4 µM],3.0%[11.4 µM],7.2%[11.4 µM]
COC(=O)[C@H]1C[C@@H]1[C@H](NC(=O)c1ccccc1)c1ccccc1,.,.,7.8%,.,14.4%,21.8%
SMILES,Luciferase inh,PK Bst,Tau fil binding,15-hLO inh,TSHR ag,HEK293 cAMP ctrl
Oc1ccc(Nc2nc(-c3ccc(Cl)cc3)cs2)cc1,.,.,.,?,?,-51.8%
CC1CCc2cc(F)cc3c(O)c(C(=O)Nc4cnccn4)c(=O)n1c23 (stereo not drawn),1.9%[25.5 µM],>11.4,.,.,.,.
O[C@@H]1[C@@H](OCc2ccccc2)OC[C@H](O)[C@@H]1O,1.3%[11.4 µM],.,8.8%[11.4 µM],2.7%[11.4 µM],3.6%[11.4 µM],21.0%[11.4 µM]
O=C(O)c1ccc(S(=O)(=O)N=Nc2c(O)[nH]c3ccccc23)cc1,3.6%[11.4 µM],.,-1.1%[11.4 µM],1.2%[11.4 µM],4.3%[11.4 µM],23.5%[11.4 µM]
CN1c2cc3c(cc2N=C(c2ccc(C(=O)O)cc2)c2ccccc21)C(C)(C)CCC3(C)C,.,.,.,-23.4%,?,?
O=C(c1ccc(Cl)cc1)N1CCCCC(Sc2nnc(-c3ccc4c(c3)OCO4)o2)C1=O (stereo not drawn),12.6µM*,.,10.7%,-6.5%,10.6%,25.4%
